NTR1 ag: agonists of human NTR1, primary screen, imaging, U2OS cells, beta-arrestin-GFP, high content. NTR1-U2OS beta-arrestin-GFP spot imaging, agonist mode. AID 493036, 2011. Neurotensin receptor type 1 (Homo sapiens), P30989. activation, % at 20 µM. 330,000 compounds, 0.17% hits;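 active means activation at or above 40% of the spot to cytoplasm intensity ratio, with at least 20 cells analyzed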;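 further: 0% = DMSO without peptide and 100% = 100 nM NTR1 peptide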
Target sequence (P30989 whole entry, looked up): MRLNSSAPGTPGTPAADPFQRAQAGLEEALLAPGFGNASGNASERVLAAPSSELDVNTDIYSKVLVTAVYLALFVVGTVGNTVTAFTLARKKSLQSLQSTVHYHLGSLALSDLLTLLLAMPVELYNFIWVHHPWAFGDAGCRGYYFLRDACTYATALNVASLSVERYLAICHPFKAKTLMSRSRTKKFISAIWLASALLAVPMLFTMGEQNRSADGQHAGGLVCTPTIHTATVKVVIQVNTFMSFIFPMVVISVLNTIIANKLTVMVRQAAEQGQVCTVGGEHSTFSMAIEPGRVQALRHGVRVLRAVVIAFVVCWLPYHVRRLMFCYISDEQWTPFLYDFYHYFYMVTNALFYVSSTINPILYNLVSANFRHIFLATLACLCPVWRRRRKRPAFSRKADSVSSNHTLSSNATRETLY
CRFBP-R2 block: antagonists of CRF-BP/CRF-R2 complex, primary screen, cell-based, HEK293, calcium dye fluorescence, uHTS | CRF-induced calcium fluorescence | inhibition, % at 11.8 µM | 350,000 compounds, 0.59% hits | AID 588475, 2011;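 active means inhibition of the ligand-induced calcium signal above about 50% at the single tested concentration, limit read from the data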
CRFR2-BP ag: agonists of CRF-BP/CRF-R2 complex, primary screen, cell-based, HEK293, calcium dye fluorescence, uHTS; AID 588473, 2011; activation, % at 13.2 µM; 350,000 compounds, 0.46% hits; calcium dye fluorescence (FLIPR); percent of saturating CRF peptide response;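 active means activation of at least 50%, plus an integration ratio under a set limit after plate pattern correction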;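 further: plate controls were neutral control wells without compound for no effect and CRF at EC100 for full effect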
V-ATPase pHluor: regulators of yeast V-ATPase proton pumping, primary screen, pHLuorin cytosolic pH fluorescence. response, % at 10 µM. 350,000 compounds, 0.37% hits. S. cerevisiae; in the data active means response mostly above about 7.3%, no sharp cut-off; inactive means mostly below about 5.4%; further: actives read high
V-ATPase pH SP: yeast V-ATPase proton pumping modulators, confirmation, S. cerevisiae, pH-sensitive GFP, second cherry-pick; S. cerevisiae pHLuorin cytosolic pH, V-ATPase proton transport; 980 compounds, 2% hits; response, % at 10 µM; AID 602197, 2012; shares compounds with V-ATPase pHluor; in the data active means response above about 24%;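 further: plate controls were vehicle wells for no effect and positive control wells for full effect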
The depositor's hits bear a star; · = no result given. Hits are enriched below; roughly 1.5% of the tested compounds scored in any of these assays.

SMILES	NTR1 ag	CRFBP-R2 block	CRFR2-BP ag	V-ATPase pHluor	V-ATPase pH SP
C[C@]12c3[nH]c4ccccc4c3CCN1C(=O)C(CC(=O)NCC13CC4CC(CC(C4)C1)C3)C[C@@H]2C(=O)N1CCCCC1 (stereo partly specified)	10	-9	4	-2	·
CCCCC(=O)Nc1ccc(NC(=O)c2ccc([N+](=O)[O-])cc2)cc1OC	0	10	-1	1	·
CC1=C(C(=O)Nc2ccccc2)C(c2cccc([N+](=O)[O-])c2)Nc2nc3ccccc3n21 (stereo unspecified)	6	-1	0	17*	1
Cc1ccccc1-c1ccccc1CN1[C@@H](C(C)C)COCCS1(=O)=O	10	8	-4	8.8*	2
CCCCCn1c(=O)c(C(=O)OCC)c(O)c2ccccc21	2	4	2	2	·
Cc1cc(NC(=O)c2cc(-c3ccc(O)cc3)on2)no1	1	-4	1	1	·
COc1cc(NC(=O)CCn2c(=O)[nH]c3ccsc3c2=O)cc(OC)c1	-1	9	-1	7.7*	2
O=C(c1ccc(COc2ccc(Cl)cc2Cl)o1)N1CCCC1	5	-8	0	1	·
CCOC(=S)SCC(=O)N1CCc2cc(OC)c(OC)cc2C1C1C(=O)CC(C)(C)CC1=O (stereo unspecified)	0	-14	2	20*	-3
CCOC(=O)COn1c(=O)c(C)[n+]([O-])c2ccccc21	0	-4	2	-6	·
COc1ccc(-c2nnc(NC(=O)c3ccccc3C)o2)cc1	-2	-46	1	12*	7
O=C(c1cc(Cl)nc2ccccc12)N1CCN(S(=O)(=O)c2ccccc2[N+](=O)[O-])CC1	-1	6	-1	14*	1
O=C(Sc1nnc(-c2ccccc2)o1)N1c2ccccc2Sc2ccccc21	6	-29	0	-1	-2
Cc1ccc(S(=O)(=O)NC(=O)NCCCCNC(=O)NS(=O)(=O)c2ccc(C)cc2)cc1	-2	19	-1	18*	1
CC(=O)c1sc(=S)n(-c2ccc(Cl)cc2)c1C	0	19	-1	0	4
OCCC1CN(Cc2nc(-c3ccccc3)cs2)CCN1C1CCCC1 (stereo unspecified)	0	-2	1	6	·
CCCSc1nc(C)c2cc(C)cc(C)c2n1	5	-13	-1	2	·
COCC(C)NC(=O)c1cccc([N+](=O)[O-])c1 (stereo unspecified)	5	-11	3	-2	·
Cc1ccc(Cl)cc1NC(=O)CCC(=O)NCc1ccco1	-1	4	0	-2	·
CCOc1ccc(NC(=O)CCC(=O)N/N=C(\C)c2cccs2)cc1	0	-2	1	8.8*	1
COc1cc(-c2cc(C(=O)Nc3c(Cl)cc(Cl)cc3Cl)c3ccccc3n2)cc(OC)c1OC	1	18	-2	-2	·
C=CCNC(=O)c1nn2cccnc2c1Cl	1	6	1	11*	-1
Cc1ccccc1S(=O)(=O)N(C)C[C@@H]1OCc2cnnn2CCCC(=O)N([C@@H](C)CO)C[C@H]1C	·	14	5	2	·
Cc1cccc(NC(=O)CN2C(=O)NC3(CCCC3)C2=O)n1	0	8	-1	6	·
O=C1/C(=C/c2cccnc2)SC(=S)N1NS(=O)(=O)c1ccccc1	0	23	-2	3	·
SMILES	NTR1 ag	CRFBP-R2 block	CRFR2-BP ag	V-ATPase pHluor	V-ATPase pH SP
OC[C@@H](O)[C@@H](O)CO	-3	11	0	1	·
CC(=O)c1cnn(-c2ccc(Cl)cc2)c1C	0	4	0	0	0
COCCNC(=O)C(c1ccc(C)o1)N(Cc1ccc(F)cc1)C(=O)Cn1nnc2ccccc21 (stereo unspecified)	1	-7	-2	24*	-2
COc1ccc(C)cc1NC(=O)C(OC(=O)CNC(=O)c1cccc(F)c1)c1ccccc1 (stereo unspecified)	-1	-13	0	10*	0
COCCNC(=O)C(c1ccccc1)N(Cc1cccs1)C(=O)Cn1nnc2ccccc21 (stereo unspecified)	5	13	1	24*	-6
O=C(NN=Cc1ccccc1OC(F)F)c1ccc(NS(=O)(=O)c2cccs2)cc1	0	-4	-3	2	·
Cc1cccc(N2CCN(C(=O)c3cc(=O)[nH]c4ccccc34)CC2)c1C	2	-27	-2	14*	2
COc1cc(NC(=O)Cn2cnc3c(NCc4ccccc4)ncnc32)cc(OC)c1OC	-1	-4	-3	11*	2

Source: PubChem BioAssay (several laboratories)
